This note sets out measurements from PubChem BioAssay (NCI).

This is part of a sample that, as a whole, favours compounds with a hit. Of some 83,000 tested, about 20% had one in any assay.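 Activity criterion: percent growth below 10, measured after cells in 96-well plates were exposed to a single compound concentration for 48 hours.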 A number with no mark means an inactive call. The source made the active and inactive calls.

Among the test systems are HCT-15 colon; HT29 colon; SNB-75 CNS; SNB-19 CNS; U251 CNS; PC-3 prostate; SK-MEL-5 melanoma; UACC-62 melanoma; LOX IMVI melanoma; SK-MEL-28 melanoma; SK-MEL-2 melanoma; EKVX NSCLC; SN12C renal; UO-31 renal; TK-10 renal; ACHN renal; CAKI-1 renal; CCRF-CEM leukemia; MOLT-4 leukemia.
What all share (assay): NCI-60 one-dose screen, 48 h (100 = growth as untreated, 0 = no growth, -100 = all killed)
What all share (conditions): 10 µM unless noted

Regarding `O=C1Nc2cc(-c3cccc(O)c3)ccc2/C1=C/c1ccc[nH]1`, the growth with HCT-15 colon is 9.89% (active); in the experiment on HT29 colon it was 83.3%; with SNB-75 CNS it was -13.7% (active); in the experiment with SNB-19 CNS it was 43.4%; with U251 CNS, 25.9%; in the experiment with PC-3 prostate it was 35.4%. Also, the growth in the experiment on SK-MEL-5 melanoma was 6.19% (active); with UACC-62 melanoma, 24.1%; with LOX IMVI melanoma, 7.66% (active); in the experiment with SK-MEL-28 melanoma, 16.4%; in the experiment with SK-MEL-2 melanoma, 3.73% (active); with EKVX NSCLC, 22.6%. The growth is 15.5% with SN12C renal; -1.56% (active) in the experiment with UO-31 renal; 16.4% in the experiment on TK-10 renal; 11% in the experiment with ACHN renal; 5.88% (active) in the experiment with CAKI-1 renal; 13.4% in the experiment with CCRF-CEM leukemia. In addition, the growth in the experiment on MOLT-4 leukemia is 15.4%.

For `COc1ccc(OC)c(-c2cc(-c3ccc(Cl)cc3)c3c(N)c(C(=O)c4ccc(Cl)cc4)sc3n2)c1`, the growth with HCT-15 colon is 106%; in the experiment on HT29 colon it was 91.1%; in the experiment with SNB-75 CNS, 73.6%; with SNB-19 CNS, 103%; with U251 CNS, 101%; in the experiment with PC-3 prostate, 81.4%. In addition, the growth in the experiment with SK-MEL-5 melanoma was 107%; in the experiment with UACC-62 melanoma it was 92.2%; in the experiment on LOX IMVI melanoma, 98.3%; in the experiment with SK-MEL-28 melanoma, 105%; in the experiment with SK-MEL-2 melanoma, 94.2%; in the experiment with EKVX NSCLC it was 93.8%. In addition, the growth is 101% in the experiment with SN12C renal; 75.4% in the experiment with UO-31 renal; 102% in the experiment with TK-10 renal; 97.4% with ACHN renal; 88.5% in the experiment on CAKI-1 renal; 88.7% in the experiment with CCRF-CEM leukemia. For the same compound, the growth in the experiment on MOLT-4 leukemia was 103%.

With `C=CCN1C(=O)/C(=C/C(=O)OC)S/C1=N\NC(=O)c1cc2ccc1/C=C\c1ccc(cc1)/C=C\2`, the growth in the experiment on HCT-15 colon was 66.9%; in the experiment with HT29 colon, 46%; in the experiment with SNB-75 CNS it was 78.1%; with SNB-19 CNS, 84.7%; in the experiment with U251 CNS, 81.8%; in the experiment with PC-3 prostate, 48.4%. In addition, the growth with SK-MEL-5 melanoma is 92.5%; in the experiment on UACC-62 melanoma it was 77.2%; with LOX IMVI melanoma, 78.8%; in the experiment on SK-MEL-28 melanoma, 102%; in the experiment on SK-MEL-2 melanoma it was 97.3%; in the experiment on EKVX NSCLC it was 90.8%. Further, the growth was 86.9% in the experiment on SN12C renal; 75.4% in the experiment with UO-31 renal; 108% in the experiment on TK-10 renal; 87.9% in the experiment with ACHN renal; 87.8% with CAKI-1 renal; 22.9% in the experiment on CCRF-CEM leukemia. Further, in the experiment with MOLT-4 leukemia, the growth was 35.4%.

For the compound `Cc1ccc(-c2csc(NC(=O)CSc3nc(-c4ccccc4)cc(=O)[nH]3)n2)cc1`, the growth in the experiment with HCT-15 colon is 94.5%; with HT29 colon, 102%; in the experiment on SNB-75 CNS it was 96.1%; with SNB-19 CNS, 87.5%; in the experiment with U251 CNS, 92.2%; in the experiment on PC-3 prostate it was 86.5%. In addition, the growth in the experiment on SK-MEL-5 melanoma is 87.4%; with UACC-62 melanoma, 70%; in the experiment with LOX IMVI melanoma, 96.5%; in the experiment with SK-MEL-28 melanoma, 97.5%; in the experiment with SK-MEL-2 melanoma, 89.4%; with EKVX NSCLC, 90.9%. In addition, the growth with SN12C renal was 94.9%; with UO-31 renal, 76%; with TK-10 renal, 108%; with ACHN renal it was 91.7%; in the experiment on CAKI-1 renal, 90.7%; in the experiment on CCRF-CEM leukemia, 88.8%. For the same compound, the growth in the experiment on MOLT-4 leukemia is 74.2%.

In the case of `O=C(Cc1ccc(/C=C/C(=O)c2nccs2)cc1)Nc1ccccc1`, the growth was 78.4% in the experiment with HCT-15 colon; 72.7% in the experiment with HT29 colon; 108% in the experiment on SNB-75 CNS; 84.8% in the experiment on SNB-19 CNS; 47.7% in the experiment on U251 CNS; 91.7% with PC-3 prostate. For the same compound, the growth in the experiment with SK-MEL-5 melanoma was 88.8%; in the experiment on UACC-62 melanoma it was 83.9%; with LOX IMVI melanoma, 72.4%; with SK-MEL-28 melanoma, 105%; in the experiment on SK-MEL-2 melanoma it was 105%; in the experiment with EKVX NSCLC, 103%. Further, the growth is 91.9% with SN12C renal; 89.1% in the experiment with UO-31 renal; 98.8% with TK-10 renal; 96.5% in the experiment on ACHN renal; 99.9% in the experiment with CAKI-1 renal; 14.4% in the experiment with CCRF-CEM leukemia. The growth in the experiment with MOLT-4 leukemia is 6.27% (active).

Turning to `COc1cc2oc(-c3cccc(C(=O)Nc4ccc5c(c4)OCO5)c3)cc(=O)c2c(O)c1OC`, the growth is 93.6% in the experiment with HCT-15 colon; 76.3% with HT29 colon; 84.6% in the experiment on SNB-75 CNS; 72.1% in the experiment with SNB-19 CNS; 55.8% in the experiment with U251 CNS; 72.3% with PC-3 prostate. In addition, the growth with SK-MEL-5 melanoma was 84%; in the experiment with UACC-62 melanoma, 81.4%; in the experiment on LOX IMVI melanoma, 88.2%; in the experiment on SK-MEL-28 melanoma it was 89.8%; in the experiment on SK-MEL-2 melanoma, 89.9%; with EKVX NSCLC it was 87%. Also, the growth in the experiment with SN12C renal was 68.7%; in the experiment with UO-31 renal, 82.1%; in the experiment with TK-10 renal it was 98.6%; in the experiment on ACHN renal, 75.3%; in the experiment on CAKI-1 renal it was 76.9%; in the experiment on CCRF-CEM leukemia, 97.2%. Moreover, in the experiment with MOLT-4 leukemia, the growth is 101%.

For the compound `Nc1c(C(=O)Nc2cccc3cnccc23)sc2nc3c(cc12)C(=O)CCC3`, the growth in the experiment with HCT-15 colon is 70.9%; with HT29 colon, 79.9%; with SNB-75 CNS, 88.5%; with SNB-19 CNS, 66.6%; with U251 CNS it was 95.7%; with PC-3 prostate, 75.9%. In addition, the growth was 47.6% with SK-MEL-5 melanoma; 43.1% with UACC-62 melanoma; 91.6% in the experiment on LOX IMVI melanoma; 85.1% with SK-MEL-28 melanoma; 77.2% in the experiment with SK-MEL-2 melanoma; 91.6% in the experiment on EKVX NSCLC. The growth with SN12C renal was 89.2%; with UO-31 renal, 81.8%; in the experiment on TK-10 renal, 104%; in the experiment on ACHN renal, 101%; in the experiment with CAKI-1 renal it was 77.8%; in the experiment with CCRF-CEM leukemia it was 64.6%. Further, the growth in the experiment with MOLT-4 leukemia is 102%.

`O=C(/C=C/c1ccc(Cl)cc1)c1ccc(NC(=O)N2CCN(c3cc4c(cc3F)c(=O)c(C(=O)O)cn4C3CC3)CC2)cc1`: the growth is 96.4% with HCT-15 colon; 89.3% in the experiment on HT29 colon; 92.1% in the experiment on SNB-75 CNS; 87.6% in the experiment with SNB-19 CNS; 92.4% in the experiment with U251 CNS; 97.7% in the experiment on PC-3 prostate. For the same compound, the growth was 93.6% in the experiment with SK-MEL-5 melanoma; 76.1% in the experiment on UACC-62 melanoma; 6.5% (active) in the experiment with LOX IMVI melanoma; 99.2% with SK-MEL-28 melanoma; 98.2% with SK-MEL-2 melanoma; 98.4% in the experiment with EKVX NSCLC. Further, the growth was 86.4% in the experiment with SN12C renal; 80.2% in the experiment on UO-31 renal; 107% with TK-10 renal; 101% in the experiment with ACHN renal; 82.7% in the experiment on CAKI-1 renal; 72.2% in the experiment on CCRF-CEM leukemia. In addition, the growth with MOLT-4 leukemia was 92.1%.
